PABP1 MLLE inh = inhibitors of PABP1 MLLE–PAM2 peptide binding, primary screen, biochemical, fluorescence polarization, FITC-PAM2, GST-MLLE | Polyadenylate-binding protein 1 (Homo sapiens), P11940 | AID 588489, 2011 | inhibition, % at 20 µM | 360,000 compounds, 0.36% hits; in the data active = inhibition above about 35%, passing the limit was not always enough
eIF4H inh = human eIF4H binding inhibitors, primary screen, translation initiation inhibitor project, biochemical, uHTS, fluorescence polarization | Eukaryotic translation initiation factor 4H (Homo sapiens), Q15056 | eIF4H fluorescence polarization binding assay | inhibition, % at 35 µM | 290,000 compounds, 0.94% hits | AID 2012, 2009;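 also: calls also rest on retests at 20 µM and on dose response follow-up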
GRK2 inh = compounds blocking aptamer binding on GRK2 – biochemical, human GRK2, bead flow cytometry, HTS, primary screen; Beta-adrenergic receptor kinase 1 (Homo sapiens), P25098; FAM-aptamer displacement from GRK2; inhibition of aptamer binding, % at 10 µM; 330,000 compounds, 0.59% hits;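 active = inhibition of aptamer binding above 40%, roughly 3 SD of noise, on plates passing a quality check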;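 also: median bead fluorescence of bound FAM aptamer so fluorescent compounds give negative values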
PERK inh = block of dimerizer-induced PERK translation repression, primary screen, PERK inhibitor project, CHO PERK-DD cells, SEAP luminescence, HTS; Eukaryotic translation initiation factor 2-alpha kinase 3 (Homo sapiens), Q9NZJ5; CHO PERK-DD fusion, SEAP luminescence translation reporter; inhibition, % at 5.6 µM; 220,000 compounds, 0.17% hits;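 active = inhibition above the mean inhibition of all tested compounds plus 3 SD, set separately per screening campaign, cut at about 2.9% in these data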;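 also: PERK kinase domain activated by AP20187 dimerizer at 100 nM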
PABP FP inh = PABP poly(A) RNA binding inhibitors, primary screen, biochemical, fluorescence polarization, uHTS; Polyadenylate-binding protein 1 (Homo sapiens), P11940; inhibition, % at 35 µM; 290,000 compounds, 1% hits;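 also: calls also rest on retests at 20 µM and on dose response follow-up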
A number is an active result; 0 = inactive; ? = inconclusive; - = not tested or not shown; + = active, no number. An excerpt weighted towards active compounds, which were near 1.9% of everything screened. Unless noted, no rule for the calls is given here.

SMILES | PABP1 MLLE inh | eIF4H inh | GRK2 inh | PERK inh | PABP FP inh
CCOC(=O)N1CCC(Nc2nc3ccccc3n3nnnc23)CC1 | 0 | ? | 0 | 0 | 48
N#CC1=C(N)C(C#N)(C#N)C(c2ccncc2)C2CN(C(=O)OCc3ccccc3)CC=C12 (stereo not given) | 0 | 74.8 | 0 | 0 | 9.4
COC(=O)c1ccc(C2C(C(=O)c3cc4ccccc4o3)=C(O)C(=O)N2c2cc(C)on2)cc1 (stereo not given) | 0 | ? | 0 | - | 45.6
COc1ccc(NC(=O)/C=C/c2c(Cl)nc3ccccn23)cc1 | 0 | 1.5 | 0 | 0 | 76
O=C(Nc1ccc2c(c1)OCO2)c1cc2ncc(Br)cn2n1 | 0 | 54.0 | - | 0 | 10.3
CCCc1cc(=O)[nH]c(SCC(=O)c2ccc(S(=O)(=O)N3CCCC3)cc2)n1 | 0 | 0 | 0 | 0 | 0
CCN(CC)C(=O)C(=O)c1cn(CC(=O)N2CCc3ccccc3C2)c2ccccc12 | 0 | 0 | 0 | 0 | 0
COc1cc(CNC2CCCCCCC2)cc(Cl)c1OC | 0 | 0 | 0 | - | 0
Cc1nc2c(c(=O)n1CCC1=CCCCC1)c1nc3ccccc3nc1n2/N=C/c1ccco1 | 0 | 68.2 | 0 | 0 | 67.9
Cc1cc2c(cc1C)NC(C)CC(=O)N2 (stereo not given) | 0 | - | - | - | -
Cc1cccc(C(=O)NCCC(=O)Nc2nc(C)c(Cc3ccc4c(c3)OCO4)s2)c1 | 0 | + | 0 | 0 | 76.6
CCc1cc(-c2n[nH]c(C)c2Oc2ccc(C(C)C)cc2)c(O)cc1O | 0 | 0 | 0 | 0 | 0
CCCCc1ccc(NC(=O)CC(C)=O)cc1 | 0 | 0 | 0 | 0 | 0
O=c1c2cccc3c(N4CCOCC4)ccc(c32)c2nc3ccccc3n12 | - | 0 | - | - | 122.4
O=C(Nc1cccc(N=Cc2cc(Br)cc(Br)c2O)c1)c1ccco1 | 0 | ? | 0 | 0 | +
CC(=O)c1c(N2CCN(c3cccc(Cl)c3)CC2)nc(=S)n(-c2ccccc2)c1C | 0 | 84.4 | 0 | 0 | 98.7
CCOc1ccc(NC(=O)c2cccc(-n3cccc3)c2)cc1S(=O)(=O)N1CCOCC1 | 0 | - | 43.0 | - | -
O=C(CCc1nc2ccccc2c(=O)[nH]1)NCc1ccco1 | 0 | 0 | 0 | 0 | 0
COc1cc(-c2noc(C)c2C(=O)NCCCN2CCCC2=O)cc(OC)c1OC | 0 | - | 0 | - | -
CNS(=O)(=O)c1cccc(C(=O)OCC(=O)NC2CCCC2)c1 | 0 | 0 | 0 | - | 0
C/C(Cl)=C\Cn1c(O)c(N=NC(N)=S)c2cc(Br)ccc21 | 43.6 | 0 | 0 | 0 | 0
Cc1ccc([C@H]2C(C#N)=C(N)Oc3cc(C)oc(=O)c32)o1 | 0 | 0 | 0 | 0 | 0
O=C(O)c1cccnc1Sc1ccccc1Cl | 0 | 0 | 0 | 3.2 | 0
CCN=c1scc(C)n1/N=C/c1ccc(O)c(O)c1O | 0 | 82.1 | 0 | 0 | 26.8
COc1cc(C2C(C#N)=C(N)Oc3cc(C)oc(=O)c32)cc(OC)c1OC (stereo not given) | 0 | 0 | 0 | 0 | 0
SMILES | PABP1 MLLE inh | eIF4H inh | GRK2 inh | PERK inh | PABP FP inh
CCC(=O)Nc1ccc(N2CCOCC2)c(S(=O)(=O)Nc2ccc(OC)cc2)c1 | 0 | 0 | 0 | 0 | 0
Cc1ccc(CNc2nc3ccccc3n3nnnc23)cc1 | 0 | ? | 0 | 0 | ?
COC(=O)C1CC(=O)N(c2ccc(OCc3ccccc3Cl)cc2)C1 (stereo not given) | 0 | 103 | 0 | - | 44
COc1cc(C(=O)NS(=O)(=O)c2ccccc2C)ccc1Cc1cn(C)c2ccc(NC(=O)OC3CCCC3)cc12 | - | 45 | 0 | 0 | 0
Cc1nsc(N)c1C(=O)O | 0 | 0 | 0 | 3.4 | 0
NC(=O)c1[nH]cnc1N | 0 | 0 | 0 | - | 0
CCOCC(=O)Nc1ccccc1C(=O)O | 0 | 0 | 0 | 0 | 0
FC(F)(F)C(F)(F)C(F)(F)c1nnc2ccc(N3CCOCC3)nn12 | 0 | 0 | 0 | 0 | 0
O=C(O)c1ccc(CSc2n[nH]c(-c3ccco3)n2)cc1 | 0 | 77.1 | 0 | 0 | 79.1
CCCCc1c(C)nc2ccccc2c1SCCC(=O)O | 0 | 9.8 | 0 | 0 | 0
CC(=O)C(=Cc1cc(C)n(-c2ccccc2)c1C)C(C)=O | 0 | 54 | 0 | 0 | 7.4
O=C(N/N=C/c1ccsc1)c1cc2ccccc2o1 | 0 | 0 | 0 | - | 0
O=C(CSc1ncn(-c2ccccc2)n1)c1cccs1 | 38 | 0 | 0 | 0 | 0
CC(C)CNC(=O)C1(C)CCCN1C(=O)c1cccnc1Oc1ccccc1 (stereo not given) | 0 | - | - | - | -
Cc1ccccc1CN1C(=O)[C@H]2Cc3c([nH]c4ccccc34)C(C)(C)N2C1=O | 0 | - | 0 | - | -
Cc1ccsc1C1CC(=O)OC2=C1C(=O)CC(C)(C)C2 (stereo not given) | - | 0 | 0 | 0 | 0
Cc1cc(C(=O)OCC(=O)c2ccc(Br)s2)no1 | 0 | 0 | 0 | 0 | 0
CNC(=S)NCCc1ccc(OC)cc1 | 0 | 0 | 0 | 0 | 91.5
CC1ON=C(c2ccccn2)N(Cc2ccc3c(c2)OCO3)C1=O (stereo not given) | 0 | - | - | - | -
Cc1ccc(CNC(=O)Cn2c(=O)c3sccc3n(Cc3ccc([N+](=O)[O-])cc3)c2=O)cc1 | 0 | 0 | 0 | 0 | 0
COc1ccc2c(=O)c3c(=O)n(Cc4ccco4)c(-c4ccco4)nc3oc2c1 | 0 | 86.0 | 0 | 0 | 79.6
CCCNC(=S)NC1CCCC1 | 0 | 0 | 0 | 0 | 0
CCCNC(=O)C(Cc1ccccc1)NC(=O)c1ccc(-c2ccccc2)cc1 (stereo not given) | 0 | - | 0 | - | -
CC[C@@H]1CC=C[C@H]2[C@H]1C(=O)N(Cc1ccccc1)[C@H]2c1ccc(C(F)(F)F)cc1 | 0 | 0 | 0 | - | 0
COc1ccc(CCNc2nc(C)c(C(C)=O)s2)cc1OC | 40.1 | 0 | 0 | - | 0
SMILES | PABP1 MLLE inh | eIF4H inh | GRK2 inh | PERK inh | PABP FP inh
O=C1C(NS(=O)(=O)c2cccs2)=C(N2CCN(c3cccc(Cl)c3)CC2)C(=O)c2ccccc21 | 0 | 2.3 | 0 | 0 | 50.9
CN1C(C(=O)Nc2ccc(C(=O)O)cc2)=C(O)c2ccccc2S1(=O)=O | 0 | - | 0 | - | -
C=CCN1C(=O)/C(=C2/C(=O)N(CC(=O)O)c3ccccc32)S/C1=N/c1nccs1 | - | 105 | - | 0 | 68
CCCNC(=O)OC[C@H]1O[C@H](CCO/N=C(\C)CCN2CCc3nc(-c4ccccc4)c(-c4ccccc4)cc3C2)C=C[C@@H]1Oc1ccc(OC)cc1 | - | 68 | 0 | 0 | 0
O=C1C=C(C2OC(CO)C(O)C2O)C(=O)N1 (stereo not given) | 43 | - | - | - | -
CCCc1nc2ccc(Cl)cn2c1Cc1ccsc1 | 44 | - | - | - | -
CC1=C(C(=O)O)N2C(=O)C(NC(=O)c3ccc(F)cc3)C2SC1 (stereo not given) | 43 | - | 0 | - | -
COc1ccc(/C=C(/NC(=O)c2ccc(OC)c(OC)c2)C(=O)NCCCn2ccnc2)cc1 | 0 | 0 | 0 | - | 0
N#C/C(=C(/O)CSc1ncn[nH]1)c1nc2ccccc2[nH]1 | 0 | 0 | 0 | 0 | 42.8
CC1CC(C)CN(CCCNC(=O)C2CCN(c3nnc(-n4cccc4)s3)CC2)C1 (stereo not given) | 0 | 0 | 0 | - | 0
C=C1CCN([C@@H](Cc2ccccc2)C(=O)NC2CCN(Cc3ccccc3)CC2)S(=O)(=O)c2ccccc21 | 0 | - | - | - | -
O=C(Cn1ncc(Cl)c(Cl)c1=O)Nc1ccc2c(c1)OCO2 | 0 | - | 0 | - | -
O=c1c2ccccc2ncn1CCCSc1ccccc1 | 0 | 105.8 | 0 | 0 | 86.9

Assay outcomes from PubChem BioAssay.
